# Assay results as given in PubChem BioAssay AID463173 (ICCB-Longwood Screening Facility, Harvard Medical School, 2010).
# Hit rate of the full screen: of about 52,000 compounds, about 1,700 (3.3%) were called active. Rule as the data show it: active = survival mostly below about 52% (no sharp cut-off); inactive = mostly above about 56%. This excerpt belongs to a sample that is enriched for actives.
# System: Wild type
# Assay: growth inhibition of S. aureus wild type versus tarO mutant, primary screen, teichoic acid synthesis inhibitors, RN4220, OD600 (AID 463173)
# Details: S. aureus RN4220 wild type/DeltatarO growth, OD600, 18 h, hits give low values, screened at 18.75 µg/mL (by protocol)
row,Compound,survival
1,COc1ccc(NC(=O)c2ccco2)cc1NC(=O)C(C)C,90% (inactive)
2,Cc1cc2c(cc1S(=O)(=O)CCC(=O)N1CCCCC1C)OCC(=O)N2 (centres undefined),85% (inactive)
3,COc1cccc(CNC(=O)CCn2nc(C)c3c(C)n(-c4ccccc4)nc3c2=O)c1,82% (inactive)
4,CC(C)Nc1nc(C#N)nc(NC(C)C)n1,130% (inactive)
5,Cc1cccc(-c2nc3scc(CCNC(=O)c4ccc(Br)o4)n3n2)c1,74% (inactive)
6,O=C(Nc1cccnc1Cl)c1cc(-c2ccc(Cl)cc2)on1,83% (inactive)
7,Cc1ccc(C(=O)CC2(O)C(=O)N(CCc3ccccc3)c3ccc(Br)cc32)cc1 (centres undefined),24% (inactive)
8,O=S(=O)(Nc1ccc(Br)cc1)c1ccc2nc(-c3ccccc3)[nH]c2c1,-3% (active)
9,CCc1ccccc1N(C)C(=O)c1cnc(N2CCOCC2)c2ccccc12,65% (inactive)
10,CCc1ccc(NC(=O)CSc2nc(=O)n(Cc3ccncc3)c3c2CCC3)cc1,80% (inactive)
11,O=C(CSc1nc2ccccc2n1Cc1ccccc1F)NCc1ccccc1,99% (inactive)
12,COc1ccc(CCNC(=O)CCn2c(=O)c3ccccc3n(Cc3ccccc3)c2=O)cc1OC,97% (inactive)
13,CN(C)c1ccc(CNC(=O)c2ccc3nc(CCc4ccccc4)oc3c2)cc1,78% (inactive)
14,CCCCNc1nc2c(c(=O)n(Cc3ccc(Cl)c(Cl)c3)c(=O)n2C)n1C,1% (active)
15,Cc1cc(C)n(-c2nc3ccccc3nc2Nc2cc(Cl)ccc2C)n1,131% (inactive)
16,COc1ccc(-n2c(-c3ccc(Cl)cc3)cc3c2CC(C)(C)CC3=O)c(OC)c1,3% (active)
17,Cc1ccc(CN2C(=O)c3ccccc3CC2(C)C(=O)NC2CCCCC2)cc1 (centres undefined),84% (inactive)
18,CS(=O)(=O)n1c(=O)sc2ccccc21,121% (inactive)
19,COc1ccccc1CNC(=O)CCc1c(C)c2cc3c(C)c(C)oc3cc2oc1=O,114% (inactive)
20,CCS(=O)(=O)N1CCC(NC(=O)c2ccccc2Cl)CC1,127% (inactive)

row,Compound,survival
1,CCn1cc(C(=O)NCC(C)C)c(=O)c2cc(F)c(N3CCN(C(=O)c4ccco4)CC3)cc21,107% (inactive)
2,O=C1CC(c2nc3ccccc3n2CCC2CCCCC2)CN1c1ccccc1Cl (centres undefined),32% (active)
3,O=C(COCc1cc(-c2ccco2)on1)Nc1cccc(O)c1,73% (inactive)
4,O=C(Nc1ccc(F)cc1)N1CCN(C(=O)c2nsc3ccccc23)CC1,14% (active)
5,Cc1ccc(-n2c(SCC(=O)N3CCc4ccccc43)nc3c([nH]c4ccccc43)c2=O)cc1,120% (inactive)
6,CCc1ccc(NC(=O)C(=O)NCC(c2cccnc2)N2CCN(C)CC2)cc1 (centres undefined),111% (inactive)
7,COc1ccc(NC(=O)c2cc3c(=O)n(Cc4cccs4)ccc3nc2C)cc1,59% (inactive)
8,Cc1cccn2c(Nc3ccccc3)c(-c3cccs3)nc12,85% (inactive)
9,O=C(NCc1ccncc1)C1CCN(S(=O)(=O)c2ccccc2)CC1,109% (inactive)
10,O=C1CC(CSc2nnnn2-c2ccccc2)=NN1,128% (inactive)
11,Cc1cc(C)cc(NC(=O)c2cccc3c2C(=O)N(C2CCCCC2)C3)c1,42% (inactive)
12,COc1ccc(NS(=O)(=O)c2ccc3[nH]c4c(c3c2)CCCCC4)cc1,127% (inactive)
13,Cn1cc(-c2cc3n(n2)CCC(=O)N3CCCC(=O)NCc2ccc(Cl)cc2)c2ccccc21,124% (inactive)
14,COc1ccc2c(Sc3ccc(Cl)cc3)c(C(=O)N3CCCCC3)[nH]c2c1,33% (inactive)
15,Cc1ccc(Cn2cc(S(=O)(=O)c3cccc(C)c3)c(=O)c3cc(F)c(N4CCOCC4)cc32)cc1,82% (inactive)
16,Cc1cccc(NC(c2cccc(Cl)c2)c2ccc3cccnc3c2O)n1 (centres undefined),4% (active)
17,Cc1ccc(C)n1-c1cccc2cccnc12,103% (inactive)
18,COc1ccc(CCNC(=O)CCc2c(C)c3cc4c(C)coc4cc3oc2=O)cc1,90% (inactive)
19,Cc1ccc2nc(N3CCC(C(=O)N4CCN(c5cccc(Cl)c5)CC4)CC3)[nH]c2c1,74% (inactive)
20,COC(=O)C1CCCc2c1[nH]c1ccc(Cl)cc21 (centres undefined),142% (inactive)

row,Compound,survival
1,O=S(=O)(c1ccccc1)c1nc(-c2cccs2)oc1N1CCCCC1,123% (inactive)
2,CCNC(=O)C1CCN(Cc2cc3ccccc3n2Cc2ccc(C)cc2)CC1,85% (inactive)
3,Cc1c(CNC2CCCCCC2)c(C(=O)O)c(C)n1Cc1ccc(F)cc1,98% (inactive)
4,Cc1nn(C)c2c1c(-c1ccccc1)cc(=O)n2Cc1ccccc1F,120% (inactive)
5,CCCSc1ncnc2c1c(-c1ccccc1)cn2-c1ccccc1OC,1% (active)
6,CC(=O)Nc1c(C)nn(-c2ccccc2)c1N1CCC(C(=O)NCc2ccc(Cl)cc2)CC1,81% (inactive)
7,CCC(=O)n1nc(-c2ccc(OC)cc2)nc1SC,100% (inactive)
8,Cc1ccc(S(=O)(=O)c2c(O)cc(C)c(NS(=O)(=O)c3ccc(Br)cc3)c2C)cc1,-1% (active)
9,CCCCn1cc(S(=O)(=O)c2cc(C)ccc2C)c(=O)c2cc(F)c(F)cc21,83% (inactive)
10,Cc1cc(C)c(NC(=O)c2sc3nc(C)cc(C)c3c2N)c(C)c1,73% (inactive)
11,COc1ccccc1CNC(=O)CCC1N=C2c3ccccc3N=C(SCc3cccc(Cl)c3)N2C1=O (centres undefined),82% (inactive)
12,COc1cccc(C(=O)N2c3cc(C)ccc3C(C)(c3ccccc3)CC2(C)C)c1 (centres undefined),1% (active)
13,CCOc1ccc2c(c1)c(=O)c(C(=O)c1ccc3c(c1)OCO3)cn2Cc1cccc(F)c1,91% (inactive)
14,CCOc1ccc(CN2CCC(C(=O)NCC3CCCO3)CC2)cc1OC (centres undefined),99% (inactive)
15,c1ccc2sc(N3CCN(Cc4nnnn4C4CCCC4)CC3)nc2c1,104% (inactive)
16,CCOc1ccc(OCC)c(NC(=O)c2cnc(SC)nc2-c2ccccc2)c1,0% (active)
17,CCC1CCc2nc3sc(C(=O)Nc4ccc(F)cc4F)c(N)c3cc2C1 (centres undefined),92% (inactive)
18,CCc1cc(=O)[nH]c(SCc2nc(-c3cccc(Cl)c3)no2)n1,22% (inactive)
19,O=C(Cn1nc(Cc2cccnc2)c2ccccc2c1=O)N1CCN(c2ccc(F)cc2)CC1,89% (inactive)
